From PubChem BioAssay (NCATS)
Inconclusive results are not listed. The source made the active and inactive calls. Unless noted, the rule behind the calls is not given here.

Experiments:
[1] = qHTS Assay for Identifying Gametocytocidal Compounds (AID 743244; active = well fitted curve in the direction sought with a large enough effect; an effect the other way counts as inactive or inconclusive; note: potency is the fitted concentration of half-maximal effect;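 for max response: % is set by controls: 0 for no effect and ±100 for the full control effect; actives lower the fluorescent signal which means gametocytes are killed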); details: P. falciparum 3D7 stage III-V gametocytes, alamarBlue, 72 h; max response: stronger effect = lower value
Procedure, shortened: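 3D7 gametocytes, stages III–V, 20,000/well; cpd 72 h, 37 °C/5% CO2; + alamarBlue 24 h; fluor. Ex 525/Em 598.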

[2] = qHTS profiling for inhibitors of Plasmodium falciparum (3D7) proliferation (AID 743322);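 note: infected erythrocytes exposed to compound for 72 h before lysis; 100% = DMSO vehicle wells and 0% = 0.29 µM artemisinin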; details: P. falciparum 3D7 proliferation; at 28.7 µM (top of the series) unless noted
Procedure, shortened: (§1)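 Parasite DNA was quantified by SYBR Green I fluorescence (ex 485, em 535 nm) after overnight lysis in saponin/Triton buffer at room temperature. Cultures at 0.3% parasitemia and 2.5% hematocrit were first exposed to compound for 72 h at 37 C; signals were normalised to artemisinin (0.29 uM) and vehicle wells.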

[3] = qHTS profiling for inhibitors of Plasmodium falciparum (DD2) proliferation (AID 743323); details: lower = more inhibition; at 28.7 µM (top of the series) unless noted
Procedure, shortened: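 Parasite proliferation measured via DNA-dye fluorescence, as uninfected erythrocytes lack DNA. Cultures at 0.3% parasitemia and 2.5% hematocrit incubated 72 h with compound; signal scaled between vehicle and 0.29 uM artemisinin wells.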

[4] = qHTS profiling for inhibitors of Plasmodium falciparum (HB3) proliferation (AID 743324; active = well fitted curve in the direction sought with a large enough effect; an effect the other way counts as inactive or inconclusive;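 note: 100% = DMSO vehicle wells and 0% = artemisinin-treated control wells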); details: Plasmodium falciparum HB3 blood-stage proliferation; at 28.7 µM (top of the series) unless noted
Procedure, shortened: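 SYBR Green fluorescence (485 ex/535 em) of lysed cultures, incubated overnight at room temperature in the dark, quantifies parasite DNA. Infected erythrocytes at 0.3% parasitemia and 2.5% hematocrit were exposed 72 h; values normalized to DMSO and 0.29 uM artemisinin controls.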

[5] = qHTS profiling of the MIPE4 collection as inhibitors of Plasmodium falciparum (3D7) proliferation (AID 743344);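 note: scaled between DMSO vehicle wells and 0.29 µM artemisinin as full inhibition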; details: P. falciparum 3D7 in erythrocytes, SYBR Green DNA fluorescence, 72 h; at 28.5 µM (top of the series) unless noted
Procedure, shortened: as §1

[6] = qHTS profiling of the MIPE4 collection as inhibitors of Plasmodium falciparum (DD2) proliferation (AID 743345); details: P. falciparum Dd2 in erythrocytes, SYBR Green DNA, 72 h; at 28.5 µM (top of the series) unless noted
Procedure, shortened: as §1

[7] = qHTS profiling of the MIPE4 collection as inhibitors of Plasmodium falciparum (DD2) proliferation (Rep 2) (AID 743346); details: P. falciparum Dd2 in erythrocytes, SYBR Green DNA, 72 h; at 28.5 µM (top of the series) unless noted
Procedure, shortened: as §1

[8] = qHTS profiling of the MIPE4 collection as inhibitors of Plasmodium falciparum (HB3) proliferation (AID 743347);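 note: plate controls were DMSO vehicle wells for no effect and artemisinin wells for full effect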; details: P. falciparum HB3 in erythrocytes, SYBR Green DNA, 72 h; at 28.5 µM (top of the series) unless noted
Procedure, shortened: as §1

[9] = High-throughput drug toxicity screening in the BPDCN cell line Gen2.2 (AID 1224824); details: Gen2.2 BPDCN cells; at 45.8 µM (top of the series) unless noted;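 note: cells exposed to compounds for 48 h before reading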
Procedure, shortened: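 Gen2.2, 500 cells/well, phenol red-free RPMI/10% FBS/Pen-Strep; 48 h cpd, 37 °C/5% CO2; CTG lum, 15 min RT. Norm: DMSO = 100%, bortezomib 9.2 uM final = 0%.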

[10] = High-throughput drug toxicity screening in the BPDCN cell line Cal-1 (AID 1224825); details: Cal-1 BPDCN cell viability, qHTS; at 45.8 µM (top of the series) unless noted
Procedure, shortened: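 Viability of the BPDCN line Cal-1 is measured as ATP-based luminescence (CellTiter-Glo) following 48 h incubation with compounds. Percent activity uses DMSO-treated wells as 100% and 9.2 uM bortezomib as 0%.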

[11] = qHTS assay for measurement of the activity of small molecule inhibitors on Zika virus induced Caspase-3 activity in human iPSC derived neural progenitor cells (hNPCs) (AID 1224857; active = well fitted curve in the direction sought with a large enough effect; an effect the other way counts as inactive or inconclusive; note: % of control where 0% means no effect; nearly all actives have a fitted effect of over 65% in size)
Procedure, shortened: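 Cells were plated at 350 per well and grown 16 to 20 hours. Compound pretreatment lasted one hour, after which ZIKV (2 FFU/cell) was added for 6 hours. Percent inhibition was normalized between uninfected and infected controls.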

[12] = qHTS assay for measurement of the activity of small molecule inhibitors on Zika virus induced Caspase-3 activity in human astrocytoma cells (AID 1224859; active = well fitted curve in the direction sought with a large enough effect; an effect the other way counts as inactive or inconclusive;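 note: plate controls were ZIKV-infected untreated cells for no effect and uninfected cells for full effect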)
Procedure, shortened: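 Percent inhibition of virus-induced caspase-3/7 signal is calculated against uninfected and ZIKV-infected control cells. Cells are SNB-19, infected at 2 FFU/cell for 6 h after 1 h compound exposure.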

[13] = qHTS Screen of the MIPE 4.0 Collection Against Ewings Sarcoma (RDES) (AID 1259252; active = well fitted curve in the direction sought with a large enough effect; an effect the other way counts as inactive or inconclusive; note: nearly all actives have a fitted effect of over 35% in size; note: potency is the fitted concentration of half-maximal effect)
Procedure, shortened: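 Compound titrations go onto adherent log-phase cells 4 h after seeding, incubate 48 h at 37C, then CellTiter-Glo luminescence reports viability relative to DMSO and cell-free controls.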

Compound	max response [1]	remaining parasite growth % (stronger effect = lower value) [2]	activity, percent of control [3]	remaining proliferation (% of control), lower = more inhibition [4]	parasite growth, % of DMSO control [5] [%]	parasite growth remaining, % of DMSO control (lower = more inhibition) [6] [%]	parasite growth, % of control (lower = inhibition) [7] [%]	growth, % of control [8] [%]	cell viability, % of control (lower = more cytotoxic) [9] [%]	viability (% of control) [10] [%]	Potency [11]	Potency [12]	Potency [13]	Potency [1]
OCCn1cc(-c2ccc3c(c2)CCC3=NO)c(-c2ccncc2)n1	8.08% (inactive)	89.8%	97.1%	73.4%	67.4	83.9	74.7	89.4	4.73	76.4	inactive	inactive	26.4 µM (active)	
CS(=O)(=O)c1ccc(C2=C(c3ccccc3)C(=O)OC2)cc1	3.44% (inactive)				94.3	83.1	70.8	58.5	123	109	inactive	inactive	inactive	
Cc1ccc(C(=O)N(CCCN)[C@@H](c2nc3cc(Cl)ccc3c(=O)n2Cc2ccccc2)C(C)C)cc1		-0.752%	0.933%	0.0585%	4.61		13.3	6.88	4.1	3.23	inactive	inactive	0.0017 µM (active)	18.7 µM (active)
N#Cc1c(N(CC(=O)O)CC(=O)O)sc(C(=O)O)c1CC(=O)O	-8.64% (inactive)				86.7	91.9	139	105	5.77	9.17	inactive	inactive	inactive	
CC(=O)Nc1cccc(-n2c(=O)n(C3CC3)c(=O)c3c(Nc4ccc(I)cc4F)n(C)c(=O)c(C)c32)c1		-2.85%	-0.291%	-0.298%	5.62	6.3	9.44	2.56	11.2	7.97	inactive	inactive	20.9 µM (active)	
CCN1C[C@H](C)n2c(c(O)c3c(=O)n(Cc4ccc(F)c(Cl)c4)nc(C(=O)NC)c32)C1=O									108	113	inactive	inactive	inactive	
Nc1ccc(-c2ccc3ncc4ccc(=O)n(-c5cccc(C(F)(F)F)c5)c4c3c2)cn1		-1.33%	-0.278%	-1.3%	4.25		9.23	2.97	6.66	3.86	inactive	inactive	0.0148 µM (active)	0.027 µM (active)
CN(C)CCN(C)C(=O)c1ccc(NC(=O)Nc2ccc(-c3nc(N4CCOCC4)c4ccn(CC(F)(F)F)c4n3)cc2)cc1		-0.909%	0.114%	-1%	5.47		20.5	5.21	4.33	3.29	inactive	inactive	0.0187 µM (active)	23.5 µM (active)
CCCCc1ccc(NS(=O)(=O)c2ccc(C)c(C(=O)N3CCN(c4cccc(C)c4C)CC3)c2)cc1	17% (inactive)	37.4%	96.6%	92.7%	232	99.3	59.2	257	425	99.3	inactive	inactive	inactive	
COc1cc([C@@H]2c3cc4c(cc3[C@@H](O[C@@H]3O[C@@H]5CO[C@@H](C)O[C@@H]5[C@H](O)[C@@H]3O)[C@H]3COC(=O)[C@H]23)OCO4)cc(OC)c1O		51.5% [at 9.63 µM]	47.3% [at 9.63 µM]	11.4% [at 9.63 µM]	10.3	11	140	4.48	57.1	8.03	inactive	inactive	1.05 µM (active)	
C[C@H](CCC(=O)O)[C@H]1CC[C@H]2[C@H]3[C@@H](CC[C@]12C)[C@@]1(C)CC[C@@H](O)C[C@H]1C[C@@H]3O									75.1	35.2	inactive	inactive	inactive	
Cc1cccc(Nc2nc(N[C@@H]3CCCC[C@H]3N)ncc2C(N)=O)c1		0.221%	4.78%	0.632%	5.2	10.2	7.28	2.45	2.09	2.41	inactive	inactive	16.6 µM (active)	9.35 µM (active)
Cn1cc(-c2ccc3nnc(Sc4ccc5ncccc5c4)n3n2)cn1	-16.9% (inactive)	74.3%	95.2%	72.7%	36.1	86.3	42.5	43.3	121	102	inactive	inactive	20.9 µM (active)	
CO[C@@H]1C(N(C)C(=O)c2ccccc2)C[C@H]2O[C@]1(C)n1c3ccccc3c3c4c(c5c6ccccc6n2c5c31)C(=O)NC4=O (some centres undefined)		110%	103%	120%	17.5	8.87	122	28.7	247	28.3	inactive	inactive	4.18 µM (active)	
COc1cc2nccc(Oc3ccc(NC(=O)Nc4cc(C)on4)c(Cl)c3)c2cc1OC	19.1% (inactive)	62.8%	62%	11.5%	7.24	22.7	27.3	3.73	52.1	13	inactive	inactive	2.35 µM (active)	
CCCCn1c(=O)n(Cc2ccccc2F)c(=O)c2[nH]c(Cc3ccc(NC(C)=O)cc3)nc21	66.3% (inactive)	71.1%	63.7%	30.8%	115		43.7	314	50.4	86	inactive	inactive	inactive	
